Source: PubChem BioAssay
A selection: hits, their analogues and other compounds. The true share with any hit is near 7.5%.
ELG1 genotoxic = inducers of genotoxicity in HEK293T ELG1-luciferase cells | HEK293T ELG1-luciferase reporter, luminescence, 16 h | Potency, µM (highest dose often 46 µM), for the others: at the highest dose activity change, positive = activation, actives largely listed as activators | hit rate 1.3% among 330,000; note: % of control where 0% means no effect; nearly all actives have a fitted effect of over 60% in size
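HEK293T cells expressing luciferase-tagged ELG1 were exposed to compound or DMSO vehicle for 16 hr at 37 °C and 5% CO2. Luciferase activity was then measured with ONE-Glo after 30 min at room temperature.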
NPC1 promoter act = activates the NPC1 promoter; Huh7 NPC1 promoter luciferase reporter, 24 h; Potency, µM (top dose mostly 9.22 µM), for the others: at the top dose activation, most hits filed as activators; hit rate 2.4% among 320,000; AID 485313; note: % of control where 0% means no effect; nearly all actives have a fitted effect of over 60% in size
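Huh7 cells stably carrying NPC1 promoter–luciferase, plated in Opti-MEM with 10% FBS for 2 h, were exposed to compound in DMSO for 24 h at 37 °C; luciferase reagent was added for 10 min and luminescence read.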
FLuc modulator = firefly luciferase modulation, counter-screen for miR-21 project | purified FLuc, Km substrates, luminescence inhibition | AID 588342 | hit rate 6.9% among 360,000 | P08659 | Potency, µM (doses to about 57.5 µM), without a hit: top-dose activity change, negative = inhibition, hits mostly inhibitors;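 note: plate controls were vehicle for no effect and reference inhibitor for full effect; nearly all actives have a fitted effect of over 55% in size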
Target sequence (P08659 whole entry, looked up): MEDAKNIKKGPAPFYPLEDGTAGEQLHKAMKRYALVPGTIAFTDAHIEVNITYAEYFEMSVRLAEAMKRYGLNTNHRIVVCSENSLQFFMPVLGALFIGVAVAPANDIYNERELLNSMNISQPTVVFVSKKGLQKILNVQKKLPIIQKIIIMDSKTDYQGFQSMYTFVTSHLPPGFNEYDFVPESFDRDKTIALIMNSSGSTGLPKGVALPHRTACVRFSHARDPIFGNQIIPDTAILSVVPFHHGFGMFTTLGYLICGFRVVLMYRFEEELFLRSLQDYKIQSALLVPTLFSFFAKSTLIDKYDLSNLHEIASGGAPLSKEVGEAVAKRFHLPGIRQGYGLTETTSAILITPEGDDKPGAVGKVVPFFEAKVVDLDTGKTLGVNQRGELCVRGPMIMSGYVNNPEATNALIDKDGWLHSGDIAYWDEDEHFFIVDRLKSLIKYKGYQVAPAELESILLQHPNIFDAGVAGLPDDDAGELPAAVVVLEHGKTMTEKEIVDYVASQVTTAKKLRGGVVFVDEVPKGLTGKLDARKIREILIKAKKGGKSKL
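Biochemical qHTS of compounds, final roughly 60 µM downward over six points, against 10 nM purified firefly luciferase using Km concentrations of substrates (10 uM D-luciferin, 10 uM ATP) in Tris acetate pH 7.5 buffer; luminescence output.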
SMN2 splice up = SMN2 splice variant enhancement. hit rate 2.8% among 210,000. AID 1458. Potency, µM (top dose mostly 46.1 µM), without a hit: at the highest dose activity change, positive = activation, usual class: activators. HEK293 SMN2-luciferase splicing reporter, luminescence, 30-36 h; note: % of control where 0% means no effect; nearly all actives have a fitted effect of over 55% in size
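HEK293 cells carry an SMN2 […]–luciferase reporter in which exon 7 inclusion puts luciferase in frame. Cells were plated 10-12 h before compound addition, then incubated 30-36 h at 37C. ONE-Glo luminescence was read; sodium butyrate at 4.5 mM final served as control.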
Rab9 promoter act = activators of Rab9 promoter; hit rate 2.8% among 320,000; Potency, µM (doses to about 9.22 µM), for the others: at the highest dose activation, negative = inhibition, most hits filed as activators; Huh7 Rab9 promoter-luciferase reporter, luminescence, 24 h; note: % of control where 0% means no effect; nearly all actives have a fitted effect of over 60% in size
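Steps: seed 1500 Huh7 Rab9-luc cells per well, rest 2 h at 37 °C; add compound in DMSO; incubate 24 h; add luciferase reagent, 10 min ambient; read luminescence.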
An asterisk follows results filed as active; ? = inconclusive; · = no result shown; [ ] = remark or other dose. Calls come from the whole dose curve; as a rule, active = well fitted curve in the direction sought with a large enough effect; inconclusive = small, poorly fitted or top-dose-only effect, or another doubt; inactive = no such curve, though single readings can be large; an effect the other way counts as inactive or inconclusive. Potency is the fitted concentration of half-maximal effect.

SMILES | ELG1 genotoxic | NPC1 promoter act | FLuc modulator | SMN2 splice up | Rab9 promoter act
COc1ccc(NC(=O)c2cc(CC(C)C)on2)cc1OC | 20.6µM* | 6.4% | ? | 20.7% | 1.3%
Nc1c(Cl)ncnc1N/N=C/c1cccc(O)c1 | 2.2% | 4.9% | 16.9µM* | · | -3.5%
Cc1nc(-c2ccccc2)sc1C(=O)/C=C/c1ccc(Cl)cc1 | -7.1% | -3.2% | -16.2% | -23.6% | 0.2%
CCN=C1NN=C(c2cc(C)n(Cc3ccco3)c2C)CS1 | ? | -19.7% | 0.213µM* | -81.6% | -18.8%
Cc1cccc2c(=O)oc(-c3ccccc3Cl)nc12 | -3.5% | -2.5% | ? | · | -0.5%
COc1ccc(-c2cc(C(=O)N3CCN(c4ncccn4)CC3)c3ccccc3n2)cc1OC | -3.5% | 7.2% | 13.5µM* | · | -0.5%
CCN1C(=O)/C(=C2/C=CC=CN2C)SC1=S | -3.4% | 0.7% | -6.9% | 8.7% | 2.1%
Cc1ccc(/C=N/NC(=O)c2ccc3nc[nH]c3c2)s1 | 9.9% | 13.4% | ? | -8.4% | 24.3%
COC(=O)c1ccc(NC(=O)CC(=O)Nc2ccc(C(=O)OC)cc2)cc1 | 1.7% | -2.0% | 0.7% | · | -3.4%
COc1cc(/C=N/Nc2ccc(C(F)(F)F)cn2)ccc1O | 15.8% | 0.9% | ? | 24.8% | 11.0%
COc1ccccc1N1CCN(C(=O)C2CCC(CNS(=O)(=O)c3ccc(NC(C)=O)cc3)CC2)CC1 (configuration not stated) | -2.5% | -3.7% | 1.1% | · | -3.1%
Nc1ccc2nc(-c3ccc(-c4nc5ccc(N)cc5[nH]4)cc3)[nH]c2c1 | -5.1% | -5.8% | -16.0% | · | -1.4%
O=C(Nc1ccc(N2CCCCC2)c(Cl)c1)c1ccc2c(c1)OCCO2 | ? | 24.5% | 5.36µM* | -61.0% | 28.2%
Cc1cc(-c2nnc(-c3cccc(C(F)(F)F)c3)o2)no1 | 15.2% | ? | 16.9µM* | · | ?
CCOC(=O)c1sc(N/N=C/c2ccccc2)nc1C | 8.2µM* | 2.82µM* | 2.69µM* | 12.6µM* | 1.58µM*
N#C/C(=C\c1ccc(-c2ccc(C(=O)O)cc2)o1)c1nc2ccccc2[nH]1 | 17.7% | 3.98µM* | 9.53µM* | ? | 2.51µM*
Cc1ccc(NC(=O)c2oc3ccccc3c2NC(=O)C2CCCO2)cc1C (configuration not stated) | 7.3% | 2.82µM* | ? | 12.6µM* | 2.51µM*
Cc1cc(C)c2c(N)c(C(=O)Nc3ccccc3F)sc2n1 | ? | 1.78µM* | · | · | 2.24µM*
CCOc1cc(/C=C(\C#N)c2nc3ccccc3[nH]2)ccc1OC(C)C(=O)O (configuration not stated) | 0.3% | 0.9% | 26.9µM* | · | -5.2%[1.84 µM]
CN(C)c1ccc(C(=S)Nc2ccccc2)cc1 | ? | 2.82µM* | 1.51µM* | 25.8% | 1µM*
CN(Cc1nc(-c2ccccc2)no1)C1CCOCC1 | ? | 2.51µM* | 16.9µM* | · | ?
CCCCc1ccc(NC(=O)C2CCCO2)cc1 (configuration not stated) | ? | 1.58µM* | 13.5µM* | 10µM* | 2.24µM*
O=C(CCc1nc2ccccc2[nH]1)N1CCN(C(=O)c2ccco2)CC1 | 4.6% | 1.3% | 6.3% | · | -4.1%
O=C(CSc1ccc(-c2nc3ccccc3[nH]2)cn1)N1CCN(C(=O)c2ccco2)CC1 | -15.1% | -0.7% | 10.7µM* | -11.8% | 10.2%
Cc1ccc(N=Nc2c(N)nn3c(N)c(C#N)c(C)nc23)cc1 | -3.5% | -8.3% | -1.5% | · | -23.1%
SMILES | ELG1 genotoxic | NPC1 promoter act | FLuc modulator | SMN2 splice up | Rab9 promoter act
CCN(CCC(=O)Nc1cc([N+](=O)[O-])ccc1OC)Cc1ccccc1 | -2.8% | 0.2% | 1.5% | -19.9% | -0.1%
Nc1ccccc1Nc1ccccc1 | -9.7% | -5.3% | -6.4% | 15.6% | -0.4%[1.84 µM]
COc1ccc2c(C)cc(=O)oc2c1 | · | · | · | -6.7% | ·
COCc1c(CCl)cnc(C)c1O | 4.6% | -2.0% | 16.9µM* | · | 4.3%
COc1ccc(CCNc2ncnc3c2c(C)c(C)n3CCO)cc1OC | -8.7% | -16.0% | ? | · | -4.5%
O=C(Oc1ccc(Cl)cc1)c1ccc(COC(=O)c2cnccn2)cc1 | 9.3% | -5.1% | 12µM* | 12.5% | -3.5%
CSc1nc2sc3c(c2c(=O)n1C)CCC(C)C3 (configuration not stated) | 9.1% | 2.4% | 13.5µM* | 1.1% | 19.4%
